This is an account of results in PubChem BioAssay (NCI).

This is part of a sample that, as a whole, favours compounds with a hit. Of some 83,000 tested, about 20% had one in any assay.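 Single-concentration screen, 48 h exposure, 96-well plates. Endpoint: percent growth. Below 10 = active.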 Unmarked numbers belong to inactive results. Calls of active or inactive are those of the source.

This assay relates to MDA-MB-468 breast. Nature of the assay: NCI-60 one-dose screen, 48 h (100 = growth as untreated, 0 = no growth, -100 = all killed). The following applies: 10 µM unless noted.
Regarding `Cc1ccc(S(=O)(=O)N(C)CCCCCC(=O)O)cc1`, the growth was 108%.

In the case of `CC(=O)CC(c1ccccc1)c1c(C)[nH]c2ccccc12` (centres undefined), the growth was 106%.

`OC(c1cccc(-n2ccc(C(F)(F)F)n2)c1)c1cnccc1NC1CCCCCC1` (centres undefined): the growth was -59.4% (active).

On to `CNC(=O)c1cc(Oc2ccc(NC(=O)Nc3ccc(Cl)c(OC(C)C)c3)c(F)c2)ccn1`, for which the growth is 11.8%.

With `COc1ccc(C(=O)NC(=O)Nc2cc3c(cc2F)/C(=C/c2[nH]c(C)c(CCC(=O)O)c2C)C(=O)N3)c(F)c1`, the growth was 50.4%.

Turning to `CCCCSc1nnc(-c2ccc(-c3ccc(Cl)cc3)nc2C)o1`, the growth is 107%.

Turning to `CC(=O)OC(C(=O)c1ccccc1)c1ccccc1` (centres undefined), the growth was 109%.

For the molecule `N#CC(C#N)=C1NC(c2ccccc2)=C(c2ccccc2)C(c2ccccc2Cl)=C1C#N`, the growth is 129%.

Turning to `CC(=O)c1c(C)nc2ccccc2c1/C=C/c1ccc(F)cc1`, the growth is 46.1%.

For `O=C1c2ccccc2C(c2ccccc2)C1c1ccccc1` (centres undefined), the growth is 71.4%.

With `CCN1CCN(CC(=O)Nc2nc3ccc(NCc4ccc(F)cc4)cc3s2)CC1`, the growth was 86.1%.

For the molecule `CC/C(=C(/c1ccc(Cl)cc1)c1ccc(OCCN2CCCC2)cc1)c1ccccc1`, the growth was 46.9%.

Regarding `CCOC(=O)C(CSC(c1ccccc1)(c1ccccc1)c1ccccc1)NC(=O)C(CSC(c1ccccc1)(c1ccccc1)c1ccccc1)NC(c1ccccc1)(c1ccccc1)c1ccccc1` (centres undefined), the growth is 101%.

For `Cc1ccc(N=c2nc3sc4c(C)ccc(C)c4n3c(N)c2C#N)cc1`, the growth is 115%.
